High-throughput results as filed in PubChem BioAssay.
Hits are enriched below; roughly 6.9% of the tested compounds scored in any of these assays.
Giardia killer – kills Giardia lamblia; Giardia lamblia trophozoite viability; activity change, % at 7.66 µM, hits read low; 340,000 tested, 0.15% active; in the data active = activity change below about -80%; inconclusive = between about -30% and that limit;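 also: parasites exposed to compound for two days anaerobically before the ATP read; % is scaled to controls: 0 for no effect and ±100 for the full control effect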
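Trophozoites 100 cells/well + cpd; 48 hrs, 37 deg C, anaerobic. ATPLite 1-Step added, 15-30 min RT, luminescence read (ATP-based viability).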
SW480 rereplic – inducers of DNA re-replication in SW480 colon cancer cells; SW480 DNA re-replication, Hoechst DNA content imaging, 48 h; Potency, µM (doses to about 46.1 µM), inactives show at the highest dose re-replication activation, usual class: activators; 340,000 tested, 1.8% active; AID 624297; also: potency is read from the fitted curve at half-maximal effect; % of control where 0% means no effect; nearly all actives have a fitted effect of over 55% in size
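Image-based DNA-content assay: after two days of treatment, nuclei were labelled with the DNA dye Hoechst and imaged, and hits were compounds raising the count of nuclei showing high fluorescence intensity.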
MCF10A rerep – inducers of DNA re-replication in MCF 10A breast cells | Potency, µM (top dose mostly 46.1 µM), without a hit: at the top dose activity, positive = re-replication, most hits filed as activators | AID 624296 | 350,000 tested, 2.9% active | MCF 10A DNA re-replication, Hoechst nuclear intensity, 48 h; also: potency is read from the fitted curve at half-maximal effect; % of control where 0% means no effect; nearly all actives have a fitted effect of over 50% in size
KB-3-1 tox – KB-3-1 parental cell cytotoxicity; AID 1347075; 400,000 tested, 1.4% active; KB-3-1 viability, CellTiter-Glo ATP luminescence, 72 h; Potency, µM (highest dose often 46.1 µM), usual class: cytotoxic; also: potency is read from the fitted curve at half-maximal effect; % is scaled to controls: 0 for no effect and ±100 for the full control effect; nearly all actives have a fitted effect of over 60% in size
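Screening of KB-3-1 cells (DMEM, 10% FBS, phenol-red free) ran from lowest to highest compound concentration; after 72 h at 37 °C viability was read luminescently and curves fitted.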
ASM inhibitor – human S-ASM enzyme inhibition; Potency, µM (highest dose often 57.5 µM), inactives show top-dose activity change, negative = inhibition, usual class: inhibitors; 340,000 tested, 0.006% active; placental ASM, HMU-PC fluorogenic substrate, 60 min; also: potency is read from the fitted curve at half-maximal effect
Target sequence (P17405 47-631 limits assumed): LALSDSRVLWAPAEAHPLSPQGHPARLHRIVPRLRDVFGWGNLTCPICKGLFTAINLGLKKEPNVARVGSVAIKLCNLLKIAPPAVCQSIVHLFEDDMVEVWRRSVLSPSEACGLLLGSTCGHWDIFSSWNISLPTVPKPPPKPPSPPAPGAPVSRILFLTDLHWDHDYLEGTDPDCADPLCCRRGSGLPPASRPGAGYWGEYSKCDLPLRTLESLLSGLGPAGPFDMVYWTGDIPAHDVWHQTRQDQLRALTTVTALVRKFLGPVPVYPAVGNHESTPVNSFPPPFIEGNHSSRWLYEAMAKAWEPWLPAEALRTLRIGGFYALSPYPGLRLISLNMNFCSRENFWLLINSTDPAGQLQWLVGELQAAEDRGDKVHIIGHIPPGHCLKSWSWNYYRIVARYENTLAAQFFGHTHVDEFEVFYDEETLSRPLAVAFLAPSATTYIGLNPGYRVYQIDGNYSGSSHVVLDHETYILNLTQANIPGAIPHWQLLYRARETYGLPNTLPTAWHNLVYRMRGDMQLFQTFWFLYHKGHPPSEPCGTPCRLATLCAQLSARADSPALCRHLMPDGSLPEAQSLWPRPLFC
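Steps: dispense placental human ASM, pin compound, wait 10 min at room temperature, add HMU-PC0 substrate at 9 uM final, incubate 60 min at 37 °C, add stop solution raising pH to 10, read fluorescence.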
KB-V1 cytotox – kills drug-selected multidrug resistant KB-V1 cells. KB-V1 MDR cells viability, CellTiter-Glo, 72 h. Potency, µM (series often up to 46.1 µM), hits mostly cytotoxic. 400,000 tested, 3.4% active; also: potency is read from the fitted curve at half-maximal effect; % is scaled to controls: 0 for no effect and ±100 for the full control effect; nearly all actives have a fitted effect of over 60% in size
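KB-V1, DMEM (no phenol red) + 10% FBS; cpd pin-transferred, titration series; 72 h, 37 degrees C; CellTiter-Glo, luminescence. Data normalized, curve-fit.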
Active calls of the source: *; i = inactive; ? = inconclusive; · = not tested or not shown; [ ] = remark or other dose. Unless noted, calls follow the shape of the dose curve; as a rule, active = well fitted curve in the direction sought with a large enough effect; inconclusive = small, poorly fitted or top-dose-only effect, or another doubt; inactive = no such curve, though single readings can be large; an effect the other way counts as inactive or inconclusive.

SMILES	Giardia killer	SW480 rereplic	MCF10A rerep	KB-3-1 tox	ASM inhibitor	KB-V1 cytotox
Cc1ccc(-n2c(=O)c3ccc(C(=O)NCc4ccccc4Cl)cc3n(CC(=O)Nc3ccc(C)cc3C)c2=O)cc1	·	·	·	i	·	?
Cc1cccc2c(=O)cc(C)n(CC(N)=O)c12	-5	-19%	33%	i	0%	?
CC(=O)OCC1=C(C(=O)O)N2C(=O)[C@@H](NC(=O)Cc3ccccc3)[C@H]2SC1	12	-6%	10%	i	0%	i
Cc1cccn2c(=O)c3cc(C(=O)NC(C)C)c(=N)n(Cc4ccncc4)c3nc12	-7	21µM*	16µM*	i	186%	i
CC(C)c1ccc(S(=O)(=O)N2CCN(Cc3cccc(F)c3)CC2)cc1	·	·	·	i	·	i
Nc1ccc(-c2nc3c(ccc4ccccc43)[nH]2)cc1	23	1%	23µM*	i	41%	i
CC(C)c1ccc(Nc2nc(Cl)nc(NCCO)n2)cc1	-1	-3%	3%	i	1%	i
O=C(CCl)Nc1cc2[nH]c(=O)[nH]c2cc1Br	2	?	21µM*	?	-3%	15µM*
CCCCNCc1ccc(OCc2ccc(Cl)nc2)c(OC)c1	-4	-1%	?	i	4%	i
COc1ccc(-c2cc(C(F)(F)F)nc(S(=O)(=O)CCC(=O)N3CCOCC3)n2)cc1	4	?	8.2µM*	?	6%	?
CC(=O)c1cccc(-c2ccnc3c2CC(C(=O)Nc2cccc(OC(F)(F)F)c2)O3)c1 (configuration not stated)	·	·	·	i	·	i
COc1ccc2cc(Br)ccc2c1CC(=O)NC(C)C	-11	4%	-32%	i	-5%	?
COc1ccc(NC(=O)CSc2nnc(Cc3cccn3C)n2CCc2ccccc2)c(OC)c1	48	2%	?	i	0%	3.3µM*
Cc1ccc(N2CC(C(=O)Nc3ncc([N+](=O)[O-])s3)CC2=O)cc1 (configuration not stated)	-85*	4%	-1%	i	-4%	i
O=C1c2c(-c3ccc(Br)cc3)noc2CCN1Cc1cn(-c2ccc(Cl)cc2)nn1	·	·	·	21µM*	·	18µM*
Oc1ccc(CN2CCCc3ccccc32)c2cccnc12	11	11%	20%	23µM*	2%	?
CCc1ccc(NC(=O)N(Cc2c[nH]c3ccccc23)C2CCCCCC2)cc1	29	·	·	·	·	·
CC12CCC(=O)N1C(C(=O)Nc1cc(Cl)ccc1N1CCCC1)CS2 (configuration not stated)	-3	3%	-2%	i	-1%	i
COc1ccc(Br)cc1C1CC(=O)C(C)C(c2cc(Br)ccc2OC)N1 (configuration not stated)	-11	6%	17%	i	-4%	i
COc1ccc(S(=O)(=O)N2CCOCC2)cc1NC(=O)COc1cccnc1[N+](=O)[O-]	?	-9%	0.58µM*	i	0%	i
Cc1ccc(NC(=O)C(CC(C)C)N2Cc3ccccc3C2=O)cc1F (configuration not stated)	·	·	·	i	·	i
COc1ccc(-n2c(Cc3cccn3C)nnc2SCC(=O)NCCc2ccccc2)cc1	59	3%	8%	i	1%	9.2µM*
COC(=O)c1cc2sc(Cl)cc2n1Cc1c(C)cc(C)cc1C	·	·	·	i	·	i
Cc1ccccc1OCC(=O)N(Cc1cccs1)C1CCS(=O)(=O)C1 (configuration not stated)	-19	-5%	-178%[0.0737 µM]	i	3%	i
Cc1cc(Br)ccc1NC(=O)COC(=O)c1ccccc1OCC(=O)N(C)C	·	·	·	?	·	i
O=C(Nc1nc(COc2ccccc2)cs1)C12CC3CC(CC(C3)C1)C2	-1	-3%	8.2µM*	i	3%	i
COc1ccc(/C=N/NC(=O)c2cccnc2)cc1CSc1nc2ccccc2s1	-10	21µM*	?	?	?	12µM*
CC[n+]1c(/C=C/Nc2ccccc2)oc2ccc(OC)cc21	13	?	18µM*	i	178%	i
O=C(NCCNCCO)C1(C(F)(F)F)CC(CCc2ccccc2)CCCO1 (configuration not stated)	-7	·	·	·	·	·
